A selection: hits, their analogues and other compounds. The true share with any hit is near 3.6%.
CF NFkB inh – inhibitors of PAF-induced NF-kB signaling, primary screen, cell-based, GFP fluorescence, uHTS; KKLEB NF-kB-GFP reporter, GFP fluorescence overnight; inhibition, % at 5 µM; 360,000 compounds, 0.86% hits; AID 588850, 2011;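 active = at least 50% inhibition at 5 µM, scaled per plate between neutral and stimulator controls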;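 also: PAF is a Pseudomonas aeruginosa culture filtrate used as stimulus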
HSP90 inh – HSP90 inhibitors, primary screen, cell lysate, luminescence | Heat shock protein HSP 90 (rabbit reticulocyte lysate; luciferase refolding) | Rabbit reticulocyte lysate, luciferase refolding luminescence, 3 h | inhibition, % at 5.6 µM | 290,000 compounds, 0.91% hits | AID 1789, 2009;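 active = inhibition above the screen-wide mean plus 3 SD, computed separately per campaign, cut at about 16% in these data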;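 also: inhibitors lower the luminescence because luciferase stays unfolded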
Peg3 promoter – Peg3 promoter-driven luciferase inhibitors, primary screen, cell-based, HeLa, luciferase luminescence | HeLa PEG-Prom luciferase reporter, overnight | inhibition, % at 20 µM | 360,000 compounds, 1.7% hits | AID 588405, 2011;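 active = inhibition of at least 50% at 20 µM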
Mdm2 MdmX PPI – inhibitors of human Mdm2-MdmX association, primary screen, cell-based, luminescence, split luciferase, SaOS-2, uHTS; Protein Mdm4 (Homo sapiens) + E3 ubiquitin-protein ligase Mdm2 (Homo sapiens), …; SaOS-2 split-luciferase Mdm2/MdmX complementation; inhibition, % at 8 µM; 330,000 compounds, 3% hits;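 active = inhibition of at least 50% at 8 µM in the primary screen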
KKLEB cytotox – cytotoxicity in KKLEB CF airway cells, primary screen, cytotoxicity control for CF NF-kB inhibitor project, cell-based, uHTS, fluorescence assay plates | KKLEB CF airway cells viability, ATPlite luminescence, overnight; stronger effect = lower value; cells stimulated with P. aeruginosa culture filtrate | 360,000 compounds, 0.36% hits | AID 602141, 2011 | activity change (cytotoxicity), % at 5 µM;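 active = corrected activity change at or below -50% at 5 µM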
LGR2 antag – inhibitors of bursicon-induced LGR2 CRE-luciferase signal, primary screen, cell-based, HEK293, CRE-luciferase reporter, bursicon stimulation. Drosophila bursicon receptor LGR2 (rickets). bursicon-stimulated, 4 h. inhibition, % at 9.99 µM. 380,000 compounds, 0.35% hits;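 active = drop in luminescence signal, shown as inhibition above about 50% in the replicate tests, limit read from the data, passing the limit was not always enough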;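 also: agonist challenge used bursicon conditioned medium at about half maximal strength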
HSP90 confirm – HSP90 inhibitors, confirmation, cell lysate, luminescence. shares compounds with HSP90 inh. rabbit reticulocyte lysate, luciferase refolding luminescence, 3 h. inhibition, % at 5.9 µM. 2,300 compounds, 64% hits; in the data active = inhibition above about 18%
FLuc counter-1 – firefly luciferase inhibitors, HSP90 counter-screen, confirmation, artefact control for HSP90 inhibitor project, biochemical, luminescence, triplicate; shares compounds with HSP90 inh; purified native firefly luciferase; inhibition, % at 5.9 µM; 2,300 compounds, 48% hits; AID 1847, 2009;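 active = inhibition above the mean inhibition of all tested sample wells plus 3 SD, cut at about 10% in these data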
Target sequence (P08659 whole entry, looked up): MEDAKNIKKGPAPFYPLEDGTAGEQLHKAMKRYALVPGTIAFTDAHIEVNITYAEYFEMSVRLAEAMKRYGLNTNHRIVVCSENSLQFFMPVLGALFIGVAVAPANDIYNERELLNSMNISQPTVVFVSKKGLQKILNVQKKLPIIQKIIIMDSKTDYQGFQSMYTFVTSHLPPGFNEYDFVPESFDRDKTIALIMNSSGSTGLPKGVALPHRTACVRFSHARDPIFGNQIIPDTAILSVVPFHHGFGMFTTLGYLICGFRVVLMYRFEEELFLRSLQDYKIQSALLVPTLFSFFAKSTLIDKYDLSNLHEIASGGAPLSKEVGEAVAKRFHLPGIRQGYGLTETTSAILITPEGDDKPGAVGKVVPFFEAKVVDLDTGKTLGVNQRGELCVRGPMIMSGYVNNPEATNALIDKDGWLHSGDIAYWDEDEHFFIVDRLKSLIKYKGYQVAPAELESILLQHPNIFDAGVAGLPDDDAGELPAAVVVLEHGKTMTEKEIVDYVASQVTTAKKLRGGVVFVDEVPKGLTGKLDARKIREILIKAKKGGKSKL
Mdm2 MdmX conf – Mdm2-MdmX complex disruptors, retested hits, confirmation, luminescence, single concentration. shares compounds with Mdm2 MdmX PPI. Mdm2-MdmX binding, luminescent assay. inhibition, % at 8 µM. 10,000 compounds, 55% hits. AID 489028, 2010; in the data active = inhibition above about 40%
FLuc counter-2 – full-length luciferase signal inhibition, confirmation, counter-screen for Mdm2/MdmX interaction inhibitor project, cell-based, single concentration, SaOS-2 | AID 504607, 2011 | 6,200 compounds, 77% hits | SaOS-2 full-length luciferase counterscreen, luminescence | inhibition, % at 8 µM | shares compounds with Mdm2 MdmX PPI;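 active = mean inhibition at 8 µM reaching about 37%, which flags the compound as non-specific, limit read from the data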;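 also: p53-null SaOS-2 cells with luciferase driven by a doxycycline-inducible promoter; compound on cells about two nights before reading with doxycycline added after day one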
A number is an active result; i = inactive; nt = no result shown.

SMILES	CF NFkB inh	HSP90 inh	Peg3 promoter	Mdm2 MdmX PPI	KKLEB cytotox	LGR2 antag	Mdm2 MdmX conf	others
CN[C@@H]1C[C@@H](c2ccc(Cl)c(Cl)c2)c2ccccc21	nt	i	nt	82	nt	nt	i
O=C(NC1CCCCC1)Oc1cc2oc(=O)sc2cc1Cl	i	18	i	i	i	i	nt	HSP90 confirm=i;FLuc counter-1=i
CCCCCCOc1ccc(CN2CCN(CC)CC2)cc1	i	30	i	i	i	nt	nt	HSP90 confirm=25;FLuc counter-1=i
C=C(CO)CC1CC(O)[C@]2(C)OC3CC4OC5C[C@]6(C)O[C@]7(C)CCC8OC9C[C@]%10(C)OC%11C(C)=CC(=O)OC%11CC%10OC9C[C@@H](C)C8OC7CC6O[C@]5(C)C/C=C\C4OC3CC2O1 (some centres undefined)	i	i	i	i	i	i	nt
C[C@]12CC[C@H](O)CC1=CC[C@@H]1[C@@H]2CC[C@]2(C)C(=O)CC[C@@H]12	i	nt	i	i	i	nt	nt
COc1ccc(N2C(=O)NC(=O)/C(=C\c3cn(C)c4ccccc34)C2=O)cc1	i	28	i	i	i	i	nt	HSP90 confirm=i;FLuc counter-1=i
O=C(O)[C@@H]1[C@@H](CO)[C@@H]2Cn3c(ccc(C4=CCCCC4)c3=O)[C@H]1N2C(=O)Cc1ccccn1	nt	nt	nt	nt	nt	i	nt
COC(=O)[C@H]1[C@H](CO)[C@H]2Cn3c(ccc(-c4ccncc4)c3=O)[C@@H]1N2S(=O)(=O)c1ccccc1F	nt	nt	nt	nt	nt	i	nt
CC=Cc1ccc2n(c1=O)C[C@H]1[C@H](CO)[C@@H](C(=O)OC)[C@@H]2N1CC1CCCC1 (mixture of isomers)	nt	nt	nt	nt	nt	i	nt
O=C(/C=C/c1ccccc1)c1c(O)n(CCc2ccccc2)c(=O)[nH]c1=O	i	i	i	69	i	i	i
O=C1CN=C(c2ccc(F)cc2)c2oc3ccccc3c2N1	i	i	i	i	i	i	nt
Cc1cc(C)n(-c2ccc(NN=C(C#N)C#N)cc2)n1	76	i	i	62	i	82	58	FLuc counter-2=57
O=C(Cc1ccccn1)N1CCCCN2[C@@H](CO)[C@H](c3ccc(Br)cc3)[C@@H]2C1	nt	nt	nt	nt	nt	i	nt
c1ccc2c(N3CCNCC3)nsc2c1	i	i	i	53	i	i	64	FLuc counter-2=i
COc1cccc(OC)c1C1=NCC(=O)Nc2c1oc1ccc(Br)cc21	i	i	i	70	i	i	68	FLuc counter-2=78
O=C(CCS(=O)(=O)c1ccc(Br)cc1)N1CCC2(CC1)OCCO2	i	78	i	i	i	nt	nt	HSP90 confirm=i;FLuc counter-1=i
Cc1ccc(Cn2nnnc2CN2CCC(n3nnc4cc(C(F)(F)F)ccc43)CC2)cc1	i	i	i	71	i	nt	i
O=C1CN=C(c2ccc(Br)cc2)c2oc3ccccc3c2N1	i	i	i	58	i	nt	i
O=C1CN=C(c2ccc[nH]2)c2cc(Cl)ccc2N1	i	i	i	65	i	i	68	FLuc counter-2=53
O=C(c1ccc(CS(=O)(=O)c2ccc(Br)cc2)o1)N1CCC2(CC1)OCCO2	i	i	i	i	i	nt	nt
C/C1=C\[C@@H](C)C/C=C/[C@H]2[C@@H]3O[C@]3(C)[C@@H](C)[C@H]3[C@H](Cc4c[nH]c5ccccc45)NC(=O)[C@]32C(=O)/C=C/C(=O)[C@@H]1O	73	i	98	83	-53	nt	46	FLuc counter-2=i
CC12CCC3C(CC=C4CC(O)CCC43C)C1C/C(=C\c1ccccc1F)C2=O (centres undefined)	i	i	51	78	i	i	i
CCCCn1c(O)c(C(C)=NCCc2ccccc2)c(=O)[nH]c1=O	i	i	i	i	i	nt	nt
COc1ccccc1OCCCn1cc(C=O)c2ccccc21	i	18	i	i	i	i	nt	HSP90 confirm=22;FLuc counter-1=i
CCn1nc(/C=C/c2ccccc2)nc2c(=O)n(C)c(=O)nc1-2	76	85	94	97	i	104	85	HSP90 confirm=96;FLuc counter-1=88;FLuc counter-2=i
SMILES	CF NFkB inh	HSP90 inh	Peg3 promoter	Mdm2 MdmX PPI	KKLEB cytotox	LGR2 antag	Mdm2 MdmX conf	others
COC(=O)Cn1cc(/C=C2\C(=O)NC(=O)N(c3ccc(OC)cc3)C2=O)c2ccccc21	i	i	i	i	i	i	nt
COC(=O)[C@@H]1[C@@H](CO)[C@@H]2Cn3c(ccc(C4=CCCC4)c3=O)[C@H]1N2Cc1ccccn1	nt	nt	nt	nt	nt	i	nt
COc1cc(/C=C/C(=O)c2c(O)n(CCc3ccccc3)c(=O)[nH]c2=O)ccc1O	i	i	i	53	i	nt	46	FLuc counter-2=48
CN(C)C(=O)Oc1ccc(-c2cn3cc(Cl)ccc3n2)cc1	i	33	i	i	i	i	nt	HSP90 confirm=34;FLuc counter-1=21
C[C@]12CC[C@H](O)CC1=CCC1C2CC[C@]2(C)C(=O)[C@H](Br)CC12 (some centres undefined)	i	nt	i	50	i	i	i
O=C(/C=C/c1ccc2c(c1)OCO2)c1c(O)n(CCc2ccccc2)c(=O)[nH]c1=O	i	i	i	65	i	i	i
COc1ccc(C#Cc2ccc([C@H]3[C@@H](CO)N4CCCCN(C(=O)Cc5ccncc5)C[C@H]34)cc2)cc1	nt	nt	nt	nt	nt	i	nt
COc1ccc(OC(=O)N(C)C[C@H]2OCc3ccccc3-c3c(n(C)c4ccccc34)C(=O)N([C@@H](C)CO)C[C@@H]2C)cc1	nt	nt	nt	nt	nt	i	nt
CCOC(=O)C1CCN(/C=C2/C(=O)NC(=O)N(c3ccc(OCC)cc3)C2=O)CC1	i	24	i	i	i	i	nt	HSP90 confirm=i;FLuc counter-1=i
C=C(C=O)CC1CC(O)[C@]2(C)OC3CC4OC5C[C@]6(C)O[C@]7(C)CCC8OC9C[C@]%10(C)OC%11C(C)=CC(=O)OC%11CC%10OC9C[C@@H](C)C8OC7CC6O[C@]5(C)CC5OC5C4OC3CC2O1 (some centres undefined)	91	i	100	99	-70	nt	100	FLuc counter-2=i
c1ccc2oc(N3CCNCC3)nc2c1	i	i	i	i	i	nt	nt

Assay outcomes as filed in PubChem.
